The whole screen tested about 2,200 compounds, of which about 530 (24%) were called active.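 How the source made its calls: active means inhibition above a set limit at one or more concentrations of the dose series; inactive means inhibition under that limit at every dose.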 Only a sample is shown. Measured potencies and affinities stand elsewhere.

A short description of this assay: S. Typhimurium nonspecific reporter signal inhibition – Salmonella Typhimurium, GFP fluorescence, counter-screen for PhoP regulon inhibitor project, dose response (AID 2401).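 Further: S. typhimurium with Mg-insensitive nmpC-GFP reporter grown at 10 µM Mg2+; drop in reporter fluorescence reflects general culture growth inhibition.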 The note with it: 4 h; series mostly up to 150 µM. In general terms: The purpose of a counterscreen is to sort out artefacts and off-target activity.
Turning to `CCOc1cc(CNn2cnnc2)ccc1OCC(=O)NC1CCCCC1`, the result was inactive.
Next, `O=C(CCCNS(=O)(=O)c1ccccc1)NCc1ccco1`: “inactive”; `Cc1ccc(C(=O)Nc2ccc3c(c2)OCO3)o1`: “inactive”.
For the compound `Clc1ccc(C[n+]2cc(-c3ccc(Cl)cc3)n3c2CCC3)cc1`, the compound was classed as inactive.
On to `Clc1ccc(-c2cnc3n2CCC3)cc1`, for which the result was inactive.
The value for `COC(=O)Cc1c(O)ccn(Cc2ccc(F)cc2)c1=O` was “inactive”.
For the compound `O=C(O)Cn1cc(C(=O)c2ccco2)c2ccccc21`, the compound was classed as inactive.
The value for `CCn1cc(C(=O)O)c(=O)c2cc(OC)ccc21` was “inactive”; that for `O=C(Nc1ccc(NC(=O)C23CC4CC(CC(C4)C2)C3)cn1)c1ccco1` was “inactive”.
Turning to `Oc1ccc(-c2n[nH]c(=S)n2-c2ccc3c(c2)OCCO3)c(O)c1`, the call was inactive.
Next, `Nn1c(COc2cccc(Br)c2)nnc1SCC(=O)N1CCc2ccccc2C1`: “inactive”; `c1ccc2c(C3=NNC(=NC4CC4)SC3)c[nH]c2c1`: “inactive”; `O=C(Nc1cnn(Cc2ccc(Cl)cc2Cl)c1)c1noc2c1CCCC2`: “inactive”.
Next, `CC(=O)c1c(N2CCN(C(=O)C3CCCO3)CC2)nc(=S)n(-c2ccccc2)c1C` (stereo unspecified): “inactive”; `Nc1ccccc1NC1=CC(=O)CC(c2ccco2)C1` (stereo unspecified): “inactive”.
Next, `CCOC(=O)C1=NNC2(c3ccc(Cl)cc3)C(=O)N(c3cc(C)cc(C)c3)C(=O)C12` (stereo unspecified): “inactive”; `NC1=NC(=Nc2ccc(Cl)cc2)c2ccccc21`: “inactive”.
Regarding `C=CCNCC#CCOc1ccc(OC)cc1`, the outcome was inactive.
As to `O=C1NC2=C(CCc3ccccc32)C(c2ccc(Br)cc2)N1` (stereo unspecified), the compound was called inactive.
The value for `Cc1nc(C(=O)Nc2ccc(Cl)cc2)nn1-c1ccc([N+](=O)[O-])cc1` was “inactive”; that for `O=c1[nH]c2cc3c(cc2cc1CN(CCc1ccccc1)Cc1nnnn1CC1CCCO1)OCO3` (stereo unspecified) was “inactive”; that for `Cc1cc(-c2csc(NC(=O)c3ccc(S(=O)(=O)N(C)C)cc3)n2)c(C)n1-c1ccccc1` was “inactive”.
The value for `Cc1cc(C(=O)NCc2ccco2)no1` was “inactive”.
Regarding `COc1ccc(-c2cc(-c3ccc(OC)c(OC)c3)n[nH]2)c(O)c1`, the result was inactive.
For the compound `COCCNC(=O)c1ccccc1NS(=O)(=O)c1ccc(Br)s1`, the compound was classed as inactive.
The value for `Cc1cccn2cc(CSc3nnc(Nc4ccc(C(C)C)cc4)s3)nc12` was “inactive”.
Next, `CCC(CC)C(=O)N1c2ccc(F)cc2CCC1C` (stereo unspecified): “inactive”; `CC1(C)CC(=O)C2=C(C1)N(Cc1ccccc1)C(=O)C2(O)C(F)(F)F` (stereo unspecified): “inactive”.
Next, `COc1ccc(CNc2nc3c(c(=O)[nH]c(=O)n3C)n2CCCc2ccccc2)cc1`: “inactive”; `COC(=O)c1cc(C#N)c(Oc2cccc(C)c2C)nc1C`: “inactive”.
With `COC(=O)CN1C(c2ccc(OC)cc2)=Nc2ccc(Cl)cc2C1c1ccccc1` (stereo unspecified), the compound was classed as inactive.
As for `CCCCn1c(O)c(C(CC)=Nc2ccc3c(c2)CCC3)c(=O)[nH]c1=O`, the call was inactive.
Take `Cc1ccc(C(=O)C(OC(=O)COc2ccccc2C)c2ccccc2)cc1` (stereo unspecified): the compound was classed as inactive.
Next, `Cc1ccc(C(=O)N2CC3(C(C)C)CN(C(=O)c4ccc(C)cc4)CC(C(C)C)(C2)C3=O)cc1`: “inactive”.
The value for `Cc1cc(C)c(NC(=O)COc2ccccc2C(=O)Nc2ccc3c(c2)oc2ccccc23)c(C)c1` was “inactive”; that for `CC1(C)CC(=O)C=C(Nc2ccccc2NC(=O)c2cnccn2)C1` was “inactive”; that for `COc1cc(C2NC(=O)NC(c3ccccc3)=C2C(C)=O)ccc1OCC(=O)O` (stereo unspecified) was “inactive”.
Next, `Cc1c(/C=C/C(=O)c2ccccc2)cnn1C`: “inactive”; `Cc1ccc(C(=O)c2ccccc2C(=O)O)c(O)c1`: “inactive”; `COc1cccc(OC)c1C(=O)NC(=S)Nc1cc(-c2nc3ccccc3[nH]2)ccc1Cl`: “inactive”.
In the case of `Cc1cc(C=O)c(C)n1-c1ccc(Oc2ccc([N+](=O)[O-])cn2)cc1`, the call was inactive.
On to `CCCn1c(SCC(=O)NCCc2ccccc2)nnc1-c1cccnc1`, for which the call was inactive.
The value for `O=[N+]([O-])c1ccc(N2CCN(CCOc3nonc3-c3ccccc3)CC2)c(Cl)c1` was “inactive”; that for `Cc1ccc(S(=O)(=O)c2c(N)n(NC(=O)c3ccco3)c3nc4ccccc4nc23)cc1` was “inactive”.
`Cc1c(Cl)cccc1NC(=O)CSc1ncnc2c1cnn2CCc1ccccc1`: the result was inactive.
The value for `Cc1cccc(NC(=S)NC(NC(=O)c2ccco2)C(Cl)(Cl)Cl)c1` (stereo unspecified) was “inactive”; that for `CN(C)CCOC(=O)Cc1ccc(Cl)cc1` was “inactive”; that for `O=C(CN1C(=O)c2ccccc2C1=O)N1CCN(c2ccccn2)CC1` was “inactive”.
The value for `COC(=O)c1ccccc1Oc1cnc2ccccc2n1` was “inactive”; that for `Brc1ccc(NC2=Nc3ccccc3CC2)cc1` was “inactive”; that for `COc1ccc(N(CC(=O)Nc2ccccc2SC)S(C)(=O)=O)cc1OC` was “inactive”.
The value for `Cc1ccccc1CS(=O)(=O)c1snnc1C` was “inactive”; that for `CC(=O)Nc1ccc(NS(=O)(=O)c2ccc3c(c2)n(C)c(=O)n3C)cc1` was “inactive”.
Turning to `CCOc1ccc(-c2nnc(SCc3nnc(-c4ccccc4)o3)n2-c2ccccc2F)cc1`, the outcome was inactive.
As to `COc1ccc(/C=C/C(=O)NCCc2nc3ccccc3[nH]2)cc1`, the outcome was inactive.
Next, `CCOc1cc(/C=C2/NC(=O)N(CC(=O)Nc3cccc(C)c3)C2=O)ccc1OC`: “inactive”.
With `O=C(c1cccnc1Nc1ccc2c(c1)CCC2)N1CCOCC1`, the outcome was inactive.
Next, `Cc1cc(C)cc(NC(=O)CSc2nc3c(c(=O)[nH]2)CN(Cc2ccc(F)cc2)CC3)c1`: “inactive”; `O=C(c1cc2ncc(Br)cn2n1)N1CCOCC1`: “inactive”.
The value for `O=[N+]([O-])c1ccccc1CNc1ccc(F)c(Cl)c1` was “inactive”; that for `Nc1nnc(SCCOc2ccc(Br)cc2)s1` was “inactive”.
The value for `O=S(=O)(NCc1ccccc1)c1cccc(S(=O)(=O)N2CCOCC2)c1` was “inactive”.
For `COc1ccc(Cl)cc1Nc1nc(-c2sc(NC(=O)c3ccco3)nc2C)cs1`, the call was inactive.
With `O=C(/C=C/c1ccccc1)N1CCN(c2c(Cl)cccc2[N+](=O)[O-])CC1`, the compound was called inactive.
Turning to `CCCCOC(=O)CCNc1n[nH]c(=O)[nH]c1=O`, the result was inactive.
Take `CN1CCN(S(=O)(=O)c2ccc(N)cc2)CC1`: the result was inactive.
As for `O=C(NCc1ccccn1)Nc1cccc(Cl)c1`, the compound was called inactive.
The value for `Cn1c(N)c(C(=O)COC(=O)C2CCCCC2)c(=O)n(C)c1=O` was “inactive”; that for `CC(C)CNC(=O)c1ccc(COc2ccc(Cl)cc2Cl)o1` was “inactive”.
Next, `C#CCOc1ccc(Cl)cc1/C=N/O`: “inactive”; `CCCCN(C(=O)NC(=O)Nc1nc2ccc(OC)cc2s1)S(C)(=O)=O`: “inactive”.

For the origin of these results see PubChem BioAssay AID2401 (Southern Research Specialized Biocontainment Screening …, 2010).
